Source: PubChem BioAssay
Shown is part of a subset that was picked to be rich in hits.
D1 mod = D1 CRE-luciferase signal change, two-sided – cell-based, HEK293 D1, dopamine EC30, D1 allosteric modulator project, primary screen | dopamine EC30 potentiation; actives deviate in either direction | B-score at 10 µM | actives 5.9% (n = 58,000) | D(1A) dopamine receptor (Homo sapiens), P21728;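 active = luminescence count or its row- and column-corrected plate score outside the 99.7% band of the plate's sample wells, on either side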
FXIIa mix inh = human factor XIIa inhibitors, primary screen, biochemical, pooled compound mixtures, fluorogenic substrate; Coagulation factor XII (Homo sapiens), P00748; purified FXIIa; actives 0.2% (n = 62,000); inhibition, % at 5 µM
Target sequence (P00748 20-372 limits assumed): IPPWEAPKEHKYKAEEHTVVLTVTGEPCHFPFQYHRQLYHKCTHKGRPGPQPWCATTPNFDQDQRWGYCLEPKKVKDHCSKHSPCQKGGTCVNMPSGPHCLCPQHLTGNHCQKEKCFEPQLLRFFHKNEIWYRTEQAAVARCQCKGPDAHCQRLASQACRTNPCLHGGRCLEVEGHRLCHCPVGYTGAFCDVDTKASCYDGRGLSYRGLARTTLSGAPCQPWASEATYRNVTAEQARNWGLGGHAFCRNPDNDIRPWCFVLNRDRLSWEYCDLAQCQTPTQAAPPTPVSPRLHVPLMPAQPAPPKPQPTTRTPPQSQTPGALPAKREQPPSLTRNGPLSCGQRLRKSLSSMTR
Target sequence (P00748 373-615 limits assumed): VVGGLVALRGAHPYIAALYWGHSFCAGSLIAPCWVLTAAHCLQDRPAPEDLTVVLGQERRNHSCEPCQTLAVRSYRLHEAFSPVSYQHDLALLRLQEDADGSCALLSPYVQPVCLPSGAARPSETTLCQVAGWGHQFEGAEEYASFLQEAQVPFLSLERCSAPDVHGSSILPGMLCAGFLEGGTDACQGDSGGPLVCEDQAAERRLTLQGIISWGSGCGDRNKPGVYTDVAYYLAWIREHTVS
HePTP inh = inhibitors of human HePTP phosphatase, primary screen, biochemical, absorbance, leukemia target; Tyrosine-protein phosphatase non-receptor type 7 (Homo sapiens), P35236; AID 521, 2006; inhibition, % at 20 µM; actives 0.64% (n = 110,000); recombinant HePTP phosphatase activity, OD absorbance; in the data active = inhibition above about 50%
Candida biofilm = clotrimazole potentiators killing Candida biofilms, primary screen, with clotrimazole, Alamar Blue | C. albicans biofilm + clotrimazole | inhibition, % at 6 µM | actives 0.14% (n = 85,000);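 active = inhibition above 20%; inactive = inhibition below 20%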;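 also: preformed 24 hr biofilms exposed to compound for 48 hr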
TNAP act mid DEA = human TNAP enzyme activators, primary screen, biochemical, luminescent, intermediate phosphate acceptor level | purified TNAP, CDP-star luminescence, 100 mM DEA, 30 min; active compounds read high; scale: 0 levamisole-inhibited, 1 vehicle-only enzyme | activation factor at 20 µM | 64,000 tested, under 10 active | Alkaline phosphatase, tissue-nonspecific isozyme (Homo sapiens), P05186;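 active = activation factor of at least 2 at 20 µM, relative to controls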
FXIa mix inh = FXIa protease inhibitors in compound pools, primary screen, biochemical, 10-compound mixtures. actives 0.19% (n = 62,000). purified FXIa, fluorogenic substrate, pooled mixtures. inhibition, % at 5 µM;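 also: each value is inhibition by a whole ten-compound pool holding the compound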
Of the large screens only hits and unclear results are named; the others gave an inactive call. Rule as the data show it, unless noted: active = inhibition above about 20% (passing the limit was not always enough); inactive = the rest.

O=C(NC1CC1)c1cc2c(s1)-c1ccccc1OC2	D1 mod -5.84
NC1=NC2(CCCCC2)n2c(nc3ccccc32)N1	D1 mod -4.64
CCOc1ccc(-c2nc(-c3ccc(OC)c(OC)c3)no2)cc1OCC	none
CC1(C)CC(=O)C(C(c2cccnc2)C2C(=O)CC(C)(C)CC2=O)C(=O)C1	D1 mod -5.51 (no result: Candida biofilm)
Cc1ccc2nc(-c3ccc(C)c(NC(=O)c4ccc5ccccc5c4)c3)oc2c1	none (no result: D1 mod, FXIIa mix inh, Candida biofilm, TNAP act mid DEA, FXIa mix inh)
O=C(c1cc(-c2ccc3c(c2)OCO3)on1)N1CCOCC1	D1 mod -4.47 (no result: Candida biofilm)
O=C(O)c1ccc(Cl)c(-c2ccc(/C=N\Nc3ccc([N+](=O)[O-])cn3)o2)c1	HePTP inh 53.8 (no result: D1 mod, FXIIa mix inh, Candida biofilm, TNAP act mid DEA, FXIa mix inh)
O=C(Nc1ncc(Cc2ccccc2)s1)C1CCCO1 (stereo unspecified)	D1 mod -3.73
Cc1cc(C(=O)Nc2nc3c(s2)CCCC3)cs1	D1 mod -5 (no result: Candida biofilm)
COc1ccc(C)cc1NC(=O)Cc1cccc2ccccc12	none (no result: D1 mod, FXIIa mix inh, Candida biofilm, TNAP act mid DEA, FXIa mix inh)
O=C(/C=C\c1ccco1)c1ccc(-n2nncc2C23CC4CC(CC(C4)C2)C3)cc1	none (no result: D1 mod, FXIIa mix inh, Candida biofilm, TNAP act mid DEA, FXIa mix inh)
COc1cc(Br)c(CN2CCN(Cc3cc(OC)c(OC)c(OC)c3)CC2)cc1OC	none (no result: D1 mod, FXIIa mix inh, Candida biofilm, TNAP act mid DEA, FXIa mix inh)
CCC(C(=O)NC1CCCC1)N(C(=O)Cn1nnc(-c2ccc(C)cc2)n1)C1CCCC1 (stereo unspecified)	none (no result: D1 mod, FXIIa mix inh, HePTP inh, TNAP act mid DEA, FXIa mix inh)
O=C(Nc1nc2c(s1)CCCC2)c1ccc(Br)s1	D1 mod -4.42
O=C1NC(c2ccc(Cl)cc2Cl)Nc2c1sc(=S)n2-c1ccccc1 (stereo unspecified)	none (no result: D1 mod, FXIIa mix inh, Candida biofilm, TNAP act mid DEA, FXIa mix inh)
Nc1n[nH]c(N)c1N=Nc1ccccc1F	HePTP inh 102.7 (no result: D1 mod, FXIIa mix inh, Candida biofilm, TNAP act mid DEA, FXIa mix inh)
CCN1CC2=C(OC(N)=C(C#N)C2c2cccs2)/C(=C/c2cccs2)C1 (stereo unspecified)	D1 mod -2.7
Cn1c(=O)c2c(nc(NCCOCCO)n2C)n(C)c1=O	none (no result: D1 mod, FXIIa mix inh, Candida biofilm, TNAP act mid DEA, FXIa mix inh)
Cc1cc(C)c(S(=O)(=O)N2CCC(C(=O)NCc3ccc(Cl)cc3Cl)CC2)c(C)c1	Candida biofilm 69.0 (no result: D1 mod, FXIIa mix inh, HePTP inh, TNAP act mid DEA, FXIa mix inh)
CC/C(=N/O)c1ccc(CCCC(=O)O)s1	none (no result: D1 mod, FXIIa mix inh, Candida biofilm, TNAP act mid DEA, FXIa mix inh)
COc1ccc(/C=N\Nc2nc(NCc3ccco3)nc(Nc3ccc(OC)cc3)n2)cc1	none (no result: D1 mod, FXIIa mix inh, Candida biofilm, TNAP act mid DEA, FXIa mix inh)
O=S(=O)(N/N=C/c1cccc(F)c1)c1ccccc1	none (no result: D1 mod, FXIIa mix inh, Candida biofilm, TNAP act mid DEA, FXIa mix inh)
CCCCCn1c(Sc2ccccc2)nc2c1c(=O)[nH]c(=O)n2C	none (no result: D1 mod, FXIIa mix inh, HePTP inh, TNAP act mid DEA, FXIa mix inh)
O=C(COc1ccc(-n2cnnn2)cc1)NC1CCCCC1	none
O=c1cc(CSc2ccc(S(=O)(=O)N3CCCCC3)cn2)nc2sccn12	D1 mod -4.52
O=C(O)C(C(=O)O)C1c2ccccc2Sc2ccccc21	none (no result: D1 mod, FXIIa mix inh, Candida biofilm, TNAP act mid DEA, FXIa mix inh)
COC(=O)C1=C(C)N(CCc2ccc(OC)c(OC)c2)C(=O)C1	HePTP inh 96.5 (no result: D1 mod, FXIIa mix inh, TNAP act mid DEA, FXIa mix inh)
O=C(c1cc(-c2ccc(Cl)cc2Cl)on1)N1CCOCC1	D1 mod -4.56
CCc1ccc(-c2[nH]c(=S)[nH]c(=O)c2C#N)cc1	none (no result: D1 mod, FXIIa mix inh, Candida biofilm, TNAP act mid DEA, FXIa mix inh)
COc1ccc(C2=NOC(C(=O)NCc3cccs3)C2)cc1 (stereo unspecified)	none (no result: D1 mod, FXIIa mix inh, HePTP inh, TNAP act mid DEA, FXIa mix inh)
CCCNc1nc(N2CCOCC2)nc(N2CCOCC2)n1	none
Cc1ccc(C(=O)COc2nc(C)cc(C)c2C#N)cc1	none (no result: D1 mod, FXIIa mix inh, HePTP inh, TNAP act mid DEA, FXIa mix inh)
Cc1cc(C(=O)NCCC2=CCCCC2)c(C)o1	D1 mod -6.61
CCOc1ccc(-c2nc(-c3cccnc3)no2)cc1	none (no result: D1 mod, FXIIa mix inh, HePTP inh, TNAP act mid DEA, FXIa mix inh)
Cc1ccc(C2C3=C(CC(C)(C)CC3=O)OC3=C2C(=O)CC(C)(C)C3)cc1[N+](=O)[O-]	none (no result: D1 mod, FXIIa mix inh, Candida biofilm, TNAP act mid DEA, FXIa mix inh)
Cc1cc2c(c(=O)n1Cc1ccccn1)C(c1ccc3c(c1)OCO3)C(C#N)=C(N)O2 (stereo unspecified)	none (no result: FXIIa mix inh, FXIa mix inh)
O=C(COc1ccc(Br)cc1)Nc1ccc2c(c1)oc1ccccc12	none (no result: D1 mod, FXIIa mix inh, Candida biofilm, TNAP act mid DEA, FXIa mix inh)
COc1ccc(NC(=O)C2CCCCN2N)cc1OC (stereo unspecified)	none (no result: D1 mod, FXIIa mix inh, HePTP inh, TNAP act mid DEA, FXIa mix inh)
C=CCNC(=O)c1ccc(Cl)cc1Cl	FXIa mix inh 24.8
COc1ccccc1-n1c(=O)oc2ccc(Cl)cc2c1=O	D1 mod -2.32
O=C(COc1ccc(-n2cnnn2)cc1)NC(=O)NCc1ccccc1	D1 mod -4.42
COC(=O)CSc1nnc(CNC(=O)Cc2ccccc2)n1C	FXIa mix inh 26.1
O=C(c1ccc(S(=O)(=O)N2CCOCC2)cc1)N1CCN(c2ccccc2F)CC1	none
O=C1CC2c3ccccc3C1C1C(=O)N(c3ccccc3)C(=O)C21 (stereo unspecified)	HePTP inh 103.3 (no result: D1 mod, FXIIa mix inh, Candida biofilm, TNAP act mid DEA, FXIa mix inh)
